# Compounds with a hit are over-represented: about 7% of the library has one in this group of screens.
# HP1b chromo inh: HP1-beta chromodomain-methylated histone interaction inhibition; P83916; AlphaScreen HP1-beta / biotin-H3K9me3 peptide binding; Potency, µM (highest dose often 114 µM), without a hit: top-dose activity change, negative = inhibition, most hits filed as inhibitors; actives 0.56% (n = 390,000); AID 540317; also: potency is read from the fitted curve at half-maximal effect; nearly all actives have a fitted effect of over 70% in size
#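 AlphaScreen: HP1-beta (50 nM) preformed 30 min with biotin-H3(1-18)K9me3 peptide (50 nM) in PBS pH 7.4, 0.01% Tween-20. Compound added for 30 min at RT, then streptavidin donor/nickel chelate acceptor beads (10 ug/mL) for 30 min.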
# GCN5L2 inh: GCN5L2 (KAT2A) acetyltransferase inhibition | GCN5L2 HAT assay, ThioGlo1 CoA-SH fluorescence | actives 0.21% (n = 390,000) | Potency, µM (titrated, usually from 58.9 µM), without a hit: at the highest dose activity change, negative = inhibition, actives largely listed as inhibitors | Q92830; also: potency is read from the fitted curve at half-maximal effect; % is scaled to controls: 0 for no effect and ±100 for the full control effect
#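 Preincubate 20nM GCN5L2 with compound 15 min, RT → add 50uM ThioGlo1 + 75uM H3(1-25) + 70uM acetyl-CoA → read fluorescence 0 and 20 min. Primary qHTS; fluorescent artifacts likely.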
# PI5P4Ka inh: PI5P4K alpha (human) kinase inhibition; P48426; PI5P4Kalpha enzyme, ADP-Glo luminescence, 60 min; stronger effect = lower value; max response, %; actives 1.2% (n = 330,000); AID 652105; active = max response of -50% or lower; inconclusive = between -30% and -50%; inactive = -30% or higher; also: value at the top dose of about 77 µM; % is scaled to controls: 0 for no effect and ±100 for the full control effect
#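 Human PI5P4Kalpha with substrate in 0.038 M HEPES pH 7.4, 0.28 mM EGTA, 0.1% CHAPS, 5% DMSO; reaction started with 5 microM ATP (final), 60 min at room temperature. ADP formed read by ADP-Glo luminescence.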
# PLK1 PBD block: blocks phosphopeptide binding to human PLK1 polo-box domain | P53350 | Plk1 PBD binding of FITC phosphopeptide, fluorescence polarization | Potency, µM, inactives show max response, negative = inhibition, actives largely listed as inhibitors | actives 2.8% (n = 360,000); also: potency is read from the fitted curve at half-maximal effect; series mostly up to about 57 µM; % is scaled to controls: 0 for no effect and ±100 for the full control effect; nearly all actives have a fitted effect of over 65% in size
# JMJD2A Tudor: inhibitors of human JMJD2A Tudor domain | AlphaScreen JMJD2A-Tudor / H3K4me3 peptide binding | Potency, µM (highest dose often 114 µM), for the others: at the top dose activity change, negative = inhibition, actives largely listed as inhibitors | actives 4.4% (n = 390,000); also: potency is read from the fitted curve at half-maximal effect; % is scaled to controls: 0 for no effect and ±100 for the full control effect; nearly all actives have a fitted effect of over 50% in size
# Target sequence (O75164 whole entry, looked up, the tested form may be a part): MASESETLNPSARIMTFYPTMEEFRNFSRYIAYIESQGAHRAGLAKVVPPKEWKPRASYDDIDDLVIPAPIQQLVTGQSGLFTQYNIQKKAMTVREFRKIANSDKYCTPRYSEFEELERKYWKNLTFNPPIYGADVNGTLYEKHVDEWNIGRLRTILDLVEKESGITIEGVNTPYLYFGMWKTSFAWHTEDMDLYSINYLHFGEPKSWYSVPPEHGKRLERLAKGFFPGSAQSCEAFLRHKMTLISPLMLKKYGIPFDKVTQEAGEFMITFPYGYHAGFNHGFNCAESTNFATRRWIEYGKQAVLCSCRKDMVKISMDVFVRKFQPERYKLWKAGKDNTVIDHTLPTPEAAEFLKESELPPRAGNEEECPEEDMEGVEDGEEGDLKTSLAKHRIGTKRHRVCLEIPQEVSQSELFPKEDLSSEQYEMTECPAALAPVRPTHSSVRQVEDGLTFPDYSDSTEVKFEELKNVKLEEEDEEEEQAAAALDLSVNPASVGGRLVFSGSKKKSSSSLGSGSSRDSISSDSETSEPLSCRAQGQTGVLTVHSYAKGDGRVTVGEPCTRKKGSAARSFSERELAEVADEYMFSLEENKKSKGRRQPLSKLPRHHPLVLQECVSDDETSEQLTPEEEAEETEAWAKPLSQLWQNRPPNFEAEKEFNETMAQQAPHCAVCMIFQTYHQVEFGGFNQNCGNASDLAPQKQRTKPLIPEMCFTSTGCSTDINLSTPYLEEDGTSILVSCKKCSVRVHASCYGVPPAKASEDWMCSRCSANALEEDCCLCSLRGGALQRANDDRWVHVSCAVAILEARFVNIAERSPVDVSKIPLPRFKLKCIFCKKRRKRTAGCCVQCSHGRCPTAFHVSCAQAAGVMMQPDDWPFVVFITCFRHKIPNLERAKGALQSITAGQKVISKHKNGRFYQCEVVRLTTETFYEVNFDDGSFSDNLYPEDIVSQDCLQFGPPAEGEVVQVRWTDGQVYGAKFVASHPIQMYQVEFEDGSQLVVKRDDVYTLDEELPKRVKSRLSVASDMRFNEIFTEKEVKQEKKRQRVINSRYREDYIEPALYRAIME
# BAZ2B inh: inhibitors of human BAZ2B bromodomain; AlphaScreen BAZ2B-H3K14Ac peptide displacement; Potency, µM (highest dose often 114 µM), for the others: at the top dose activity change, negative = inhibition, hits mostly inhibitors; Q9UIF8; actives 4.4% (n = 360,000); also: potency is read from the fitted curve at half-maximal effect; % is scaled to controls: 0 for no effect and ±100 for the full control effect; nearly all actives have a fitted effect of over 60% in size
#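 In this displacement format the biotinylated H3(5-23) peptide acetylated at Lys14 serves as ligand at 50 nM, with BAZ2B at 50 nM in PBS pH 7.4 containing 0.01% Tween-20. Donor and acceptor beads are 10 ug/mL final.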
# The depositor's hits bear a star; ? = inconclusive; nt = no result given; ! = repeats disagree; [ ] = dose if it differs, or a comment. Unless noted, calls follow the shape of the dose curve; as a rule, active = well fitted curve in the direction sought with a large enough effect; inconclusive = small, poorly fitted or top-dose-only effect, or another doubt; inactive = no such curve, though single readings can be large; an effect the other way counts as inactive or inconclusive.
SMILES,HP1b chromo inh,GCN5L2 inh,PI5P4Ka inh,PLK1 PBD block,JMJD2A Tudor,BAZ2B inh
COc1cccc(N=Nc2c(C)[nH]n(-c3ccccc3)c2=O)c1,?,-8%,2,-2%,?,6.3µM*
Oc1cc(-n2cccn2)c(O)cc1-n1cccn1,2.8µM*,-7%,-4,?,0.79µM*,32µM*
N#Cc1nc(COc2ccccc2Cl)oc1N1CCCC1,?,-5%,1,1%,?,13µM*
O=C(Cc1ccccc1[N+](=O)[O-])NCc1ccc(Cl)cc1Cl,10%,0%,-1,6%,-21%,10%
COc1ccc(/C=N/NC(=O)c2cc(-c3cccn3C)n[nH]2)cc1OC,?,-2%,-8,-23%,-12%[57.1 µM],50µM*
CCOc1ccc(C(=O)NC(=S)Nc2ccc(N3CCCCC3)cc2)cc1[N+](=O)[O-],11µM*,-5%,0,6µM*,?,8.9µM*
Cc1[nH]c2ccccc2c1/C=N/NC(=O)CNC(=O)c1ccco1,12%,-11%,1,-9%,-8%,-7%
COCCNC(=O)CN1C(=O)c2cccnc2Sc2ccccc21,6%,16%,nt,nt,-8%,-17%
CC(=O)c1c(C)[nH]c(C(=O)NCc2ccccc2)c1C,12%,-2%,-4,-6%,-23%,-5%
CCOCCCNC(=O)/C(C#N)=C/c1cc(Br)c(O)c(Br)c1,2%,-5%,-101*,21µM*,-12%[11.4 µM],-12%
COc1ccc(NC(=O)CSc2nnnn2-c2ccccc2F)cc1,20%,-5%,2,-17%,-11%,-9%
Cc1sc2ncn(CC(=O)N(C)c3ccc(Br)cc3)c(=O)c2c1S(=O)(=O)N1CCC(C)CC1,9%,-2%,nt,nt,-20%,-5%
O=C(O)C1=CC[C@@H](c2ccc(Cl)cc2)N(S(=O)(=O)c2ccc(Cl)cc2)[C@H]1c1cccc(Cl)c1,34%,?,-6,30µM*,-24%,-11%
Oc1ccc(-c2csc(Nc3ccc4c(c3)OCO4)n2)c(O)c1,?,nt,-20,-10%,56µM*,nt
O=C(Nc1cc(S(=O)(=O)N2CCOCC2)ccc1N1CCOCC1)c1ccc(S(=O)(=O)N2CCCCC2)cc1,28%,-9%,0,0%,-19%,4%
COc1ccc(C(=O)NCc2ccc3c(c2)cc(C)n3C)cc1OC,-4%,-3%,1,-16%,-32%,?
CCOC(=O)CC1C(=O)NCCN1c1nc2ccc(C)cn2c(=O)c1/C=C1\SC(=S)N(C(C)CC)C1=O (stereo unspecified),nt,-27%,nt,nt,nt,28µM*
Oc1c(C(c2ccccc2)N2CCC3(CC2)OCCO3)sc2nc(-c3ccco3)nn12 (stereo unspecified),6%,0%,nt,nt,-19%,-20%
O=C1C2CC=CCC2C(=O)N1c1ncn[nH]1 (stereo unspecified),6%,3%,nt,3%,-13%,?
Cc1nnc(NC(=O)CSc2ccc3nnc(-c4ccccn4)n3n2)s1,34%,-3%,3,-2%,79µM*,nt
COc1ccc(OC(=O)C(C)N2C(=O)c3ccccc3C2=O)cc1 (stereo unspecified),58%,-17%,-1,-8%,3%,0%
CCOC(=O)N1CCN(C(C(=O)NC2CCCC2)c2ccco2)CC1 (stereo unspecified),nt,nt,0,-2%,nt,nt
CCCc1c(C)nc2ccccc2c1SCCC#N,55%,-2%,-4,21µM*,6%,33%
COc1cccc(N=Nc2ccc3cccnc3c2O)c1,?,-7%,?,-19%,14µM*,13µM*
CC1CCN(CCCCOc2ccc(F)cc2)CC1,?,1%,5,4%,3.2µM*,?
SMILES,HP1b chromo inh,GCN5L2 inh,PI5P4Ka inh,PLK1 PBD block,JMJD2A Tudor,BAZ2B inh
OC(c1ccccn1)C(O)c1ccccn1 (stereo unspecified),-11%,nt,1,-9%,50µM*,nt
CC(=NNC(=S)N1CCC1)c1ccccn1,15%,nt,2,-1%,20µM*,nt
COC(=O)c1ccc(NC(=O)CN2C(=O)NC3(CCC(C)CC3)C2=O)cc1 (stereo unspecified),31%,1%,-6,2%,-5%,nt
O=C(Cc1ccccc1)N/N=C/c1ccc(OC(=O)/C=C\c2ccco2)cc1,21%,-1%,0,-1%,0%,-1%
CCNC(=O)C1CC(=O)N(c2ccc(Br)cc2)C1 (stereo unspecified),-6%,-5%,-8,24µM*,-15%[11.4 µM],-2%
CNC(=S)N1N=C(c2ccc(Br)cc2)CC1c1ccc(N(C)C)cc1 (stereo unspecified),?,-23%,2,7%,11µM*,10µM*
COc1cc(C(=O)NC2CC(C)(C)Cc3c2cnn3-c2ccccc2)cc(OC)c1OC (stereo unspecified),-21%[57 µM],-1%,-4,30µM*,?,-4%[57.1 µM]
COc1ccc(OCc2cc(C(=O)N(C)Cc3cc(C4CC4)n[nH]3)no2)c(Cl)c1,15%[57 µM],-11%,3,3%,-11%,-30%
CC(=O)NC1=NN(C(C)=O)C(C)(c2ccc3ccccc3c2)S1 (stereo unspecified),27%,-1%,-6,1%,-3%,-39%
Cc1ccn2c(C(=O)N/N=C\c3cccs3)c(C)nc2c1,32%,-1%,nt,-7%,-18%,6%
Clc1ccccc1OCCCCN1CCNCC1,?,-2%,1,-13%,3.2µM*,28µM*
CCOC(=O)Nc1ccc2c(CN3C(=O)NC(CC)(CC)C3=O)cc(=O)oc2c1,65%,2%,-21,-5%,7%,-30%
O=c1n(CCCN2CCN(c3cccc(Cl)c3)CC2)nc2ccccn12,42%,11µM*!,0,0%,-21%,0%
CCC(CO)n1c(=S)[nH]c2cc(OC)c(OC)cc2c1=O (stereo unspecified),38%,-6%,-2,-1%,25µM*,-17%
CC(C)(C)N1C(=O)Cc2c1nc(N)c1c(N)nc(N3CCCCC3CO)c(C#N)c21 (stereo unspecified),?,14%,-58*,-19%,50µM*,40µM*
CCOC(=O)NC(=O)COC(=O)CCCSc1nc2ccccc2s1,28%,-10%,-11,-19%,-18%,16%
O=C1c2ccccc2-c2onc3c(Oc4ccccc4)cc(O)c1c23,nt,-15%,nt,nt,nt,35µM*
CCOc1ccc(Nc2cc(C)c3ccccc3n2)cc1,6%,-5%,15,-7%,?,-31%
Cc1cc2cc(CNC(=S)NCc3ccccc3)ccc2n1C,?,-1%,1,-1%,50µM*,25µM*
CCC(C)(C)C1CCC2(CC1)NC(=O)N(CC(=O)NCCc1c[nH]c3ccccc13)C2=O (stereo unspecified),20%,3%,5,1%,-3%,-3%
NC(=O)c1ccccc1NC(=S)NC(=O)CCc1ccccc1,?,-14%,?,15µM*,79µM*,-6%
